Measured values reported in the supplement of paper PMC8975748.
Where a name gives a salt, the structure may show the parent alone. ± gives the standard deviation of the averaged measurements.

Assays:
[1] = test system: Saccharomyces cerevisiae BY4741 SeMeCo community; assay: z-score of prototroph abundance vs DMSO median; higher = larger share of this subpopulation than in DMSO controls; settings: 10 µM; 24 h; SM minimal medium; subpopulation (auxotrophy): Prototroph
Outline: (§1)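 Four plasmids, each restoring a single auxotrophy and encoding a distinct fluorescent protein, were carried by a Saccharomyces cerevisiae BY4741 community. After overnight growth to OD600 1.0 and dilution to 0.3, 70 µl per well was grown for 24 h in minimal SM medium on 384-well plates acoustically predosed with library drugs at 10 µM final. Following paraformaldehyde fixation, automated confocal microscopy was used, with single-auxotroph fluorescent strains defining thresholds and autofluorescence correction. Subpopulation abundance was then scored as a z-score against the vehicle-well median.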

[2] = test system: Saccharomyces cerevisiae BY4741 SeMeCo community; assay: z-score of subpopulation abundance vs DMSO median, subpopulation auxotrophic for L; higher = larger share of this subpopulation than in DMSO controls; settings: 10 µM; 24 h; SM minimal medium; subpopulation (auxotrophy): L
Outline: as §1

[3] = test system: Saccharomyces cerevisiae BY4741 SeMeCo community; assay: z-score of subpopulation abundance vs DMSO median, subpopulation auxotrophic for U; higher = larger share of this subpopulation than in DMSO controls; settings: 10 µM; 24 h; SM minimal medium; subpopulation (auxotrophy): U
Outline: as §1

[4] = test system: Saccharomyces cerevisiae BY4741 SeMeCo community; assay: z-score of subpopulation abundance vs DMSO median, subpopulation auxotrophic for H; higher = larger share of this subpopulation than in DMSO controls; settings: 10 µM; 24 h; SM minimal medium; subpopulation (auxotrophy): H
Outline: as §1

[5] = test system: Saccharomyces cerevisiae BY4741 SeMeCo community; assay: z-score of subpopulation abundance vs DMSO median, subpopulation auxotrophic for LU; higher = larger share of this subpopulation than in DMSO controls; settings: 10 µM; 24 h; SM minimal medium; subpopulation (auxotrophy): LU
Outline: as §1

[6] = test system: Saccharomyces cerevisiae BY4741 SeMeCo community; assay: z-score of subpopulation abundance vs DMSO median, subpopulation auxotrophic for LM; higher = larger share of this subpopulation than in DMSO controls; settings: 10 µM; 24 h; SM minimal medium; subpopulation (auxotrophy): LM
Outline: as §1

[7] = test system: Saccharomyces cerevisiae BY4741 SeMeCo community; assay: z-score of subpopulation abundance vs DMSO median, subpopulation auxotrophic for HM; higher = larger share of this subpopulation than in DMSO controls; settings: 10 µM; 24 h; SM minimal medium; subpopulation (auxotrophy): HM
Outline: as §1

[8] = test system: Saccharomyces cerevisiae BY4741 SeMeCo community; assay: z-score of subpopulation abundance vs DMSO median, subpopulation auxotrophic for UM; higher = larger share of this subpopulation than in DMSO controls; settings: 10 µM; 24 h; SM minimal medium; subpopulation (auxotrophy): UM
Outline: as §1

[9] = test system: Saccharomyces cerevisiae BY4741 SeMeCo community; assay: z-score of subpopulation abundance vs DMSO median, subpopulation auxotrophic for HL; higher = larger share of this subpopulation than in DMSO controls; settings: 10 µM; 24 h; SM minimal medium; subpopulation (auxotrophy): HL
Outline: as §1

[10] = test system: Saccharomyces cerevisiae BY4741 SeMeCo community; assay: z-score of subpopulation abundance vs DMSO median, subpopulation auxotrophic for HLM; higher = larger share of this subpopulation than in DMSO controls; settings: 10 µM; 24 h; SM minimal medium; subpopulation (auxotrophy): HLM
Outline: as §1

[11] = test system: Saccharomyces cerevisiae BY4741 SeMeCo community; assay: z-score of subpopulation abundance vs DMSO median, subpopulation auxotrophic for HUM; higher = larger share of this subpopulation than in DMSO controls; settings: 10 µM; 24 h; SM minimal medium; subpopulation (auxotrophy): HUM
Outline: as §1

[12] = test system: Saccharomyces cerevisiae BY4741 SeMeCo community; assay: z-score of subpopulation abundance vs DMSO median, subpopulation auxotrophic for LUM; higher = larger share of this subpopulation than in DMSO controls; settings: 10 µM; 24 h; SM minimal medium; subpopulation (auxotrophy): LUM
Outline: as §1

[13] = test system: Saccharomyces cerevisiae BY4741 SeMeCo community; assay: z-score of subpopulation abundance vs DMSO median, subpopulation auxotrophic for HLUM; higher = larger share of this subpopulation than in DMSO controls; settings: 10 µM; 24 h; SM minimal medium; subpopulation (auxotrophy): HLUM
Outline: as §1

[14] = test system: Saccharomyces cerevisiae BY4741 SeMeCo community; assay: mean cell size (pixel area) (pixels); higher = larger cells; settings: 10 µM; 24 h; SM minimal medium
Outline: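 In this assay, mean cell pixel area per well was obtained from automated confocal images of paraformaldehyde-fixed yeast analysed in Harmony. The cells were a Saccharomyces cerevisiae BY4741 community with four plasmids, each complementing one auxotrophy and carrying a fluorescent marker, grown for 24 h in SM medium with drug at a final 10 µM in 384-well plates. Values are averaged across 3 replicates. Same SeMeCo high-content imaging drug screen: Selleck FDA-approved drugs at 10 µM, 24 h in SM medium, 384-well plates, 3 replicates.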

[15] = test system: Saccharomyces cerevisiae BY4741 SeMeCo community; assay: z-score of subpopulation abundance vs DMSO median, subpopulation auxotrophic for HU; higher = larger share of this subpopulation than in DMSO controls; settings: 10 µM; 24 h; SM minimal medium; subpopulation (auxotrophy): HU
Outline: as §1

With Cc1c(C)c2c(c(C)c1O)CCC(C)(CCCC(C)CCCC(C)CCCC(C)C)O2 (stereo not given) [Vitamin E] the “z-score of prototroph abundance” value [1] was 0.82, the “z-score of subpopulation abundance” value [2] was -0.8 and the “z-score of subpopulation abundance” value [3] was 0.13. For the same compound, the “z-score of subpopulation abundance” value [4] was -0.89, the “z-score of subpopulation abundance” value [5] was -0.31 and the “z-score of subpopulation abundance” value [6] was -0.64. For the same compound, the “z-score of subpopulation abundance” value [7] was -1.28, the “z-score of subpopulation abundance” value [8] was -0.04 and the “z-score of subpopulation abundance” value [9] was -1.01. The “z-score of subpopulation abundance” value [10] was -1.72, the “z-score of subpopulation abundance” value [11] was -0.31 and the “z-score of subpopulation abundance” value [12] was -0.41. For the same compound, the “z-score of subpopulation abundance” value [13] was -1.29.

With CN(C)[C@@H]1C(O)=C(C(N)=O)C(=O)[C@@]2(O)C(O)=C3C(=O)c4c(O)cccc4[C@@](C)(O)[C@H]3[C@H](O)[C@@H]12 [Oxytetracycline Dihydrate] the mean cell size [14] was 12.6 ± 0.18.

CCCCN1CCCC[C@H]1C(=O)Nc1c(C)cccc1C [Levobupivacaine HCl] was tested, and the mean cell size [14] was 12.4 ± 0.15, the “z-score of prototroph abundance” value [1] was 0.73 and the “z-score of subpopulation abundance” value [2] was 0.42. For the same compound, the “z-score of subpopulation abundance” value [3] was -0.04, the “z-score of subpopulation abundance” value [4] was -0.68 and the “z-score of subpopulation abundance” value [5] was -0.09. The “z-score of subpopulation abundance” value [6] was -0.55, the “z-score of subpopulation abundance” value [7] was -1.34 and the “z-score of subpopulation abundance” value [15] was 0.14. For the same compound, the “z-score of subpopulation abundance” value [9] was -0.46, the “z-score of subpopulation abundance” value [10] was -0.93 and the “z-score of subpopulation abundance” value [12] was -0.33. For the same compound, the “z-score of subpopulation abundance” value [13] was -0.43.

For Nc1ccc(S(=O)(=O)Nc2cnc3ccccc3n2)cc1 [Sulfaquinoxaline sodium], the mean cell size [14] was 12 ± 0.22, the “z-score of prototroph abundance” value [1] was -0.68 and the “z-score of subpopulation abundance” value [2] was -1.08. The “z-score of subpopulation abundance” value [3] was 1.01, the “z-score of subpopulation abundance” value [4] was -1.04 and the “z-score of subpopulation abundance” value [6] was 0.34. The “z-score of subpopulation abundance” value [7] was 0.61, the “z-score of subpopulation abundance” value [15] was 1.05 and the “z-score of subpopulation abundance” value [8] was 1.56. The “z-score of subpopulation abundance” value [9] was -0.29, the “z-score of subpopulation abundance” value [10] was -0.05 and the “z-score of subpopulation abundance” value [11] was 0.79. The “z-score of subpopulation abundance” value [12] was 0.81 and the “z-score of subpopulation abundance” value [13] was -0.23.

Work on CN(C)c1ccc(O)c2c1C[C@H]1C[C@H]3[C@H](N(C)C)C(O)=C(C(N)=O)C(=O)[C@@]3(O)C(O)=C1C2=O [Minocycline HCl] yielded a mean cell size [14] of 12.2 ± 0.13.

CC(=O)O[C@H]1C[C@@]2(C)[C@@H](C[C@@H](O)[C@H]3[C@@]4(C)CC[C@@H](O)[C@@H](C)[C@@H]4CC[C@@]32C)/C1=C(\CCC=C(C)C)C(=O)O [Fusidine] gave a mean cell size [14] of 12.41 ± 0.032.

Compound CC(=O)OCC1=C(C(=O)O)N2C(=O)[C@@H](NC(=O)CSC(=NC(C)C)NC(C)C)[C@H]2SC1 [Cefathiamidine] has a mean cell size [14] of 12.3 ± 0.14.

CO[C@@H]1[C@@H](O[C@@H]2O[C@H](C)[C@@H](O[C@H]3C[C@@](C)(O)[C@@H](OC(=O)CC(C)C)[C@H](C)O3)[C@H](N(C)C)[C@H]2O)[C@@H](CC=O)C[C@@H](C)[C@@H](O)/C=C/C=C/C[C@@H](C)OC(=O)C[C@H]1O [Kitasamycin] was tested, and the mean cell size [14] was 12.32 ± 0.037.
